# This is a sample that favours compounds with a hit; in the whole collection about 4.5% have one here.
# Caspase-1 inhib: caspase-1 (human) inhibition, allosteric or competitive; 75,000 compounds, 0.03% hits; P29466; Caspase-1 enzyme, Ac-WEHD-AFC fluorogenic rate; AID 900; Potency, µM (top dose mostly 57.5 µM), for inactives: at the top dose activity change, negative = inhibition, usual class: inhibitors;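 also: plate controls were vehicle for no effect and no substrate for full effect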
# TSHR agonist: TSH receptor (human) agonism. HEK293-CNG-TSHR cells (CNG channel as cAMP sensor), membrane potential dye, cAMP. P16473. 73,000 compounds, 0.48% hits. Potency, µM (titrated, usually from 57.1 µM), inactives show top-dose activation, most hits filed as activators; active = well fitted activation curve with a large enough effect in the main read-out, with a control signal flat, not every such curve was filed as active; inconclusive = small, poorly fitted or top-dose-only effect, or a change in a side signal; inactive = no such curve, though single readings can be large or run the other way; % of control where 0% means no effect;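 also: the control signal comes from parental cells without the receptor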
#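 HEK 293 cells stably expressing TSHR and a cAMP-gated CNG channel; parental CNG-only cells as counterscreen. Cells preloaded 60 min with membrane potential dye plus 100 uM RO 20-1724, then compound 30 min; fluorescence read at 590 nm.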
# ERK AVP inh: inhibitors of vasopressin-stimulated ERK signaling pathway; Potency, µM (series often up to 57.5 µM), without a hit: at the top dose activity, negative = inhibition, usual class: inhibitors; AID 995; 72,000 compounds, 0.99% hits; HEK293-V1b, vasopressin-stimulated pERK AlphaScreen; also: % is scaled to controls: 0 for no effect and ±100 for the full control effect; nearly all actives have a fitted effect of over 55% in size
#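 Phosphorylated ERK1/2 detected via AlphaScreen bead proximity in lysates of V1b-expressing HEK293 cells given 25 nM vasopressin for 5 min after 30 min compound exposure (37 °C). AC50 from Hill equation; basal DMSO 0%, vasopressin 100%.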
# Casp7 inh: allosteric or competitive inhibitors of human caspase-7; Potency, µM (highest dose often 57.5 µM), for inactives: at the highest dose activity change, negative = inhibition, actives largely listed as inhibitors; 75,000 compounds, 0.02% hits; P55210; recombinant caspase-7, Ac-DEVD-AFC fluorescence rate; active = well fitted inhibition curve with a large enough effect in the main read-out, with a control signal flat, not every such curve was filed as active; inconclusive = small, poorly fitted or top-dose-only effect, or a change in a side signal; also: % of control where 0% means no effect
# HEK293 cAMP ctrl: counter-screen for TSHR agonists: cAMP increase in parental HEK293; Potency, µM (highest dose often 57.1 µM), inactives show at the highest dose activation, usual class: activators; 73,000 compounds, 2.5% hits; AID 938; parental HEK293 CNG cAMP sensor, membrane potential fluorescence; also: % of control where 0% means no effect; nearly all actives have a fitted effect of over 55% in size
#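 Parental HEK 293 cells stably expressing a modified CNG channel (no TSHR) report cAMP rise as membrane depolarization. Membrane potential dye with 100 uM RO 20-1724 was loaded for 60 min at room temperature, then compound added for 30 min; fluorescence read at 590 nm.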
# GBA mod: human lysosomal glucosylceramidase modulation. Potency, µM. 48,000 compounds, 1.1% hits. purified enzyme, resorufin glucoside fluorescence (screen aimed at inhibitors), 20 min. AID 360; in the data active = potency below about 15 µM; inconclusive = mostly about 16 µM to 33 µM;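 also: the screen sought inhibitors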
# Target sequence (P04062 whole entry, looked up): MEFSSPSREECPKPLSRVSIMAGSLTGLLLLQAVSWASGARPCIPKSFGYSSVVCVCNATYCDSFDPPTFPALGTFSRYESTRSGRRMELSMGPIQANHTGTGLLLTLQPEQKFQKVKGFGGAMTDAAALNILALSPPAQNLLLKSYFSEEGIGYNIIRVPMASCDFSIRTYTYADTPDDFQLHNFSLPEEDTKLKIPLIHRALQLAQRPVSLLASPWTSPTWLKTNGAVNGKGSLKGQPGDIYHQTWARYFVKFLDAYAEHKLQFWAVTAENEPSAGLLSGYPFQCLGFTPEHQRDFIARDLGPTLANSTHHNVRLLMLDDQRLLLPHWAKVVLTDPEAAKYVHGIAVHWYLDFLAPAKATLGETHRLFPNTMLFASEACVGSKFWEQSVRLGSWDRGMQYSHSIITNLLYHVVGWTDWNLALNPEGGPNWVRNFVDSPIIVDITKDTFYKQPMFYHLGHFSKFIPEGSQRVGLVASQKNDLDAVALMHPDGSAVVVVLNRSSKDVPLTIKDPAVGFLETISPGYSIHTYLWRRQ
#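 Compounds titrated against 0.2 nM normal enzyme, 30 uM resorufin beta-D-glucopyranoside substrate, citrate/phosphate buffer with taurocholate and tween-20, pH 5.9. Reaction ran 20 min at room temperature; fluorescence (Ex 548/Em 600) gave AC50.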
# Numbers without * were called inactive; i = inactive; ? = inconclusive; . = no result given; [ ] = dose if it differs, or a comment. Unless noted, calls follow the shape of the dose curve; as a rule, active = well fitted curve in the direction sought with a large enough effect; inconclusive = small, poorly fitted or top-dose-only effect, or another doubt; inactive = no such curve, though single readings can be large; an effect the other way counts as inactive or inconclusive. Potency is read from the fitted curve at half-maximal effect.
SMILES,Caspase-1 inhib,TSHR agonist,ERK AVP inh,Casp7 inh,HEK293 cAMP ctrl,GBA mod
CCCn1c(NCc2cc(C)ccc2O)nc2ccccc21,-3.3%,7.0%,-21.9%,0.4%,0.0%,.
CC(C)CCn1c(SCc2ccc(Cl)cc2)nc2c1c(=O)[nH]c(=O)n2C,-1.8%,?,?,-0.8%,10µM*,>76.9
Cc1ccc(C(=O)OCc2nnc(-c3ccccc3)o2)o1,-1.3%,4.2%,9.2%,-1.3%,22.0%,>76.9
COc1ccc(-c2cn3c(C)c(C(=O)NCCN4CCOCC4)sc3n2)cc1,-2.4%,5.2%,18.7%,0.7%,0.1%,i
CC(=O)c1c(C)[nH]c(C(=O)OCc2nnc(-c3ccccc3)o2)c1C,-2.9%,24.9%,25.1µM*,-0.4%,5.1%,>76.9
OCC1OC(/C=C\c2ccccc2)C=CC1Oc1ccc2c(c1)OCO2 (stereo not given),-3.5%[11.5 µM],?,6.2%[11.5 µM],-2.2%[11.5 µM],3.98µM*,.
O=C(CCN1CCN(c2ccc(Cl)cc2)CC1)Nc1ccccc1F,-3.9%,?,-15.5%,-2.9%,25.1µM*,>76.9
COC1=CC(=O)C(O)=C/C1=C\C=C\c1ccccc1,-0.2%,.,-21.8%,-5.1%,.,.
Cc1cc(C(=O)CSc2nnc(Cc3ccccc3)o2)c(C)n1Cc1ccc2c(c1)OCO2,-0.8%,?,-6.7%,-15.4%,?,3.97*
CC(=O)N1CCC[C@@]2(CCN(Cc3nccs3)C2)C1,-4.8%,2.2%,-7.0%,-5.7%,7.7%,.
COc1ccc(CNc2cc(-c3ccccc3C)ncn2)c(OC)c1,-6.4%,?,12.6µM*,-6.6%,15.8µM*,.
CC[C@H](Cc1c(I)cc(I)c(N)c1I)C(=O)O,-1.4%[25.7 µM],22.6%[25.6 µM],-21.8%[25.7 µM],1.2%[25.7 µM],16.3%[25.6 µM],.
CS(=O)(=O)N1CCC2(CCN(C(=O)Nc3cccc(C#N)c3)CC2)CC1,0.7%,0.9%,-4.9%,0.8%,0.9%,.
CCOC(=O)c1c(C)[nH]c(C(=O)COC(=O)CCC(=O)c2ccc3c(c2)OCCO3)c1C,1.1%,29.7%,9.0%,-2.6%,26.5%,11.4*
O=c1c(-c2ccc(O[C@@H]3O[C@H](CO)[C@@H](O)[C@H](O)[C@H]3O)cc2)coc2cc(O)cc(O)c12,0.7%,.,3.3%,2.5%,.,.
CCOC(=O)c1oc2ccc(S(=O)(=O)N3CCC(C)CC3)cc2c1C,-1.4%,?,10.4%,2.1%,25.1µM*,>76.9
COc1cccc(-c2nc(NC3CC3)c3ccccc3n2)c1,-6.1%,.,12.6µM*,-9.2%,6.0%,.
COc1ccc(OC)c(NC(=O)c2cc(-c3cc(Cl)ccc3O)n[nH]2)c1,0.7%,4.3%,25.1µM*,-8.0%,16.8%,>76.9
OCC1OC(c2ccc3c(c2)OCO3)C=CC1Oc1ccc(C2CCCC2)cc1 (stereo not given),-2.0%[11.5 µM],5.2%[11.4 µM],15.5%[11.5 µM],-0.3%[11.5 µM],5.8%[11.4 µM],.
Nc1ncnc2c1ncn2[C@@H]1O[C@@H](COP(=O)(O)OP(=O)(O)OP(=O)(O)OP(=O)(O)OC[C@@H]2O[C@@H](n3cnc4c(N)ncnc43)[C@@H](O)[C@H]2O)[C@H](O)[C@@H]1O,4.6%,21.7%,-6.5%,1.1%,3.2%,.
C/C(=C\CNc1ncnc2c1ncn2[C@@H]1O[C@@H](CO)[C@@H](O)[C@H]1O)CO,.,1.2%,.,.,-5.4%,.
COc1ccc(N2CCN(Cc3cc(=O)oc4c3ccc3ccccc34)CC2)cc1,-1.3%,2.5%,-9.8%,-0.7%,-8.6%,3.32*
N#CCSc1nc2c(sc(=S)n2Cc2ccco2)c(=O)n1-c1ccc(F)cc1,-2.8%,?,-23.8%,-1.3%,?,5.97*
COc1cccc2[nH]c(-c3ccccn3)nc12,-0.4%[11.5 µM],-8.4%[11.4 µM],-8.8%[11.5 µM],-0.3%[11.5 µM],13.1%[11.4 µM],.
N#Cc1c(/N=C/c2cccs2)sc2c1CCCCC2,-3.3%,21.9%,15.8µM*,2.7%,4.2%,>76.9
SMILES,Caspase-1 inhib,TSHR agonist,ERK AVP inh,Casp7 inh,HEK293 cAMP ctrl,GBA mod
COc1ccccc1CNc1cc(-c2cccnc2)ncn1,-0.4%,?,-17.6%,-2.7%,?,.
CCOC(=O)c1ccc(N2C(=O)CC(SCC(N)C(=O)OCC)C2=O)cc1 (stereo not given),1.6%,?,-22.6%,-1.7%,3.16µM*,>76.9
CCCNC(=O)c1cc(-c2ccc(O)cc2)on1,-1.3%,7.5%,-7.4%,-1.3%,4.3%,.
c1ccc2sc(N3CCN(Cc4nnnn4CC4CCCO4)CC3)nc2c1 (stereo not given),-1.7%,?,-7.2%,1.4%,25.1µM*,>76.9
O=C(O)c1cc(S(=O)(=O)Nc2ccc(O)cc2)ccc1Cl,-1.0%,8.0%,.,-0.4%,11.1%,.
CC1(C)CC2CC(C)(CN2C(=O)COC(=O)c2ccc(Cl)cc2N)C1 (stereo not given),-1.8%,?,4.6%,5.2%,25.1µM*,>76.9
Cc1cc(C)n(-c2ccc(C(=O)Nc3sccc3C(N)=O)cc2)n1,-3.5%,4.3%,?,-19.7%,-15.8%,14.9*
CCCCC[C@H](O)C=C[C@H]1[C@H](O)CC(=O)[C@H]1CCCCCCC(=O)O,-0.7%,?,?,-0.2%,0.01µM*,.
COC(=O)[C@@H]1CC[C@H](C)[C@@H](c2ccc(C)cc2)N1C(=O)c1ccc(/C=N\O[C@@H](C)c2cc(-c3c(C)cc(C)cc3C)no2)cc1,-10.5%[11.5 µM],3.0%[11.4 µM],-8.1%[11.5 µM],-0.6%[11.5 µM],21.1%[11.4 µM],.
CCCn1c(SCC(=O)Nc2nc3c(s2)CCCC3)nc2c1c(=O)n(C)c(=O)n2C,-2.6%,?,-23.7%,1.3%,15.8µM*,>76.9
c1cncc(CNc2nc(-c3cccnc3)nc3ccccc23)c1,-1.9%,25.1µM*,?,-3.2%,-4.6%,.
CCN[C@@H]1CN(CCCOC)S(=O)(=O)c2sc(S(N)(=O)=O)cc21,1.2%[25.7 µM],-2.8%[25.6 µM],-5.4%[25.7 µM],1.5%[25.7 µM],-2.7%[25.6 µM],.
CN(CC(=O)O)Cc1c(O)c(Cl)cc(Cl)c1Cl,-2.5%[11.5 µM],1.3%[11.4 µM],1.2%[11.5 µM],-0.7%[11.5 µM],-10.8%[11.4 µM],.
CCn1cnc2cc(NCc3cccc(OC)c3O)ccc21,0.2%,3.6%,-18.5%,-0.9%,-4.9%,13.9*
COc1ccc(OCC(=O)N2CC3(C)CC2CC(C)(C)C3)cc1 (stereo not given),0.9%,?,8.0%,1.8%,i,.
Cc1cccc2cc(C#N)c(NCCNC(=O)NC3CCCCC3)nc12,?,?,-10.1%,-10.4%,20µM*,>76.9
CCCCC(C=O)NC(=O)C(CC(C)C)NC(=O)OCc1ccccc1 (stereo not given),1.2%,17.6%,21.0%,-0.2%,26.4%,.
Cc1cccc(Nc2nc(N)nc(CN3CCN(c4ccccc4F)CC3)n2)c1,-0.9%,8.7%,-4.6%,-0.8%,10.0%,1.43*
CC(C)C[C@@H](CC(=O)N[C@@H](CCC(=O)O)CC(=O)O)NC(=O)[C@@H]1CNCC[C@H]1NC(=O)C[C@H](CCCN)NC(=O)C[C@H](CO)NC(=O)[C@@H]1CCCC[C@H]1N,.,6.2%,.,.,21.7%,.
CCCCc1c(C)nn(-c2nnc3c4ccccc4n(CC)c3n2)c1C,0.0%,.,20µM*,-2.3%,21.5%,i
CCCc1cc(C(=O)Cc2ccc(C(=O)OCC)o2)c(O)cc1O,-1.7%,?,8.6%,-2.4%,20µM*,>76.9
